The whole screen tested about 310,000 compounds, of which about 3,600 (1.2%) were called active. This is one part of a sample in which actives are shown more often than they occur.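 Rule for the calls: active = ratio plate-corrected score three or more library SD toward inhibition, starting fluorescence score within five deviations; inactive = the rest.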
biological target: Anoctamin-1 (Mus musculus) (UniProt Q8BHY3); test: TMEM16A chloride channel inhibitors, primary screen, cell-based, HTS (AID 588511); details: HEK293 TMEM16A/YFP iodide influx fluorescence, ionomycin; at 10 µM;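 for normalized B-score (activity score, 25-100; higher = stronger inhibition): score derived from kinetic fluorescence span divided by baseline fluorescence per well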
Sequence (Q8BHY3 whole entry, looked up): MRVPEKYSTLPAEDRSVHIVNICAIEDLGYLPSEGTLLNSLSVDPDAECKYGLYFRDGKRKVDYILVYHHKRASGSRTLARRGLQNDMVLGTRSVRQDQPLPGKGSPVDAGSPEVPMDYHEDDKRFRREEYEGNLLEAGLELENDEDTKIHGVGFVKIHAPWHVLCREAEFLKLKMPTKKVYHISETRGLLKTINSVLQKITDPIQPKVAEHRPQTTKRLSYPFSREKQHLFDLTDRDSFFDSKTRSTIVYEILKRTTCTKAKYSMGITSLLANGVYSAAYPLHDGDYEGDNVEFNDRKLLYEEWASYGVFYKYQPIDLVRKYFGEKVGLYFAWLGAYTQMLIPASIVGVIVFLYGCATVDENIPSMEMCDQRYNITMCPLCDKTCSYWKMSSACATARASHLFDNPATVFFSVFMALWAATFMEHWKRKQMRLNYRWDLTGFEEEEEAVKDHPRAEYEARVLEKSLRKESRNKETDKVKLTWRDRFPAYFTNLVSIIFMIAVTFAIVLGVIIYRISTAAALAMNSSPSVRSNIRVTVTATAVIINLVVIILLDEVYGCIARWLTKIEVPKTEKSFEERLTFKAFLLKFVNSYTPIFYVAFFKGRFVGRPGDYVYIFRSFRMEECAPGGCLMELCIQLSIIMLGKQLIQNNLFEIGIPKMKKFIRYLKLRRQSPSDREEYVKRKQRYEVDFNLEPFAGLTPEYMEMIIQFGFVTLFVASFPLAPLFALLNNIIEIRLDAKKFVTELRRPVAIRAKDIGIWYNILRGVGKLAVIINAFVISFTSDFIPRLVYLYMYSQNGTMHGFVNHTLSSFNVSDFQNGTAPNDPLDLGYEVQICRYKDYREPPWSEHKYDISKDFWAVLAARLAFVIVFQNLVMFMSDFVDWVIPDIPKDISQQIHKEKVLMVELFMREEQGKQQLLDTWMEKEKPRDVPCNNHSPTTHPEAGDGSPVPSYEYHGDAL

Structure (SMILES)	normalized B-score (activity score, 25-100; higher = stronger inhibition)
Cn1nnnc1NCc1ccc(Cl)c(Cl)c1	inactive
Cc1ccccc1Cn1c(=O)[nH]c2ccccc21	inactive
CCc1cc2c(NC3CCCC3)ncnc2s1	inactive
CCN(CC)C(=O)Oc1ccc(OC(=O)N(CC)CC)cc1	inactive
COc1cccc(CNCCc2c[nH]c3ccccc23)c1OCc1ccccc1F	100 (active)
CSCCC(C(=O)NC1=NCCS1)N1C(=O)c2ccccc2C1=O (stereo not drawn)	inactive
CCOC(=O)N1CCN(C(=O)c2ccc3c(c2)N(Cc2ccc(C)cc2)CCS3)CC1	25 (active)
CCC(C)NCCOCCOc1ccc(Br)cc1C (stereo not drawn)	inactive
Cn1c(=O)n(C)c2cc(S(=O)(=O)N3CCCc4ccccc43)ccc21	25 (active)
CN(C)C(=O)CCC(=O)N1CCCCC1C(=O)Nc1ccc(Oc2ccccc2F)cc1 (stereo not drawn)	inactive
CSc1nc2ccc(S(=O)(=O)N3CCc4ccccc43)cc2s1	inactive
Cc1ccccc1NC(=O)Nc1ccccc1N1CCCCC1	inactive
COC(=O)CSc1nc2c(c(C3CC=CCC3)c1C#N)CCC2 (stereo not drawn)	inactive
Cc1nc(SC(C)C)[nH]c(=O)c1Cc1ccccc1	inactive
O=S(=O)(NC1CC2CCC1C2)c1ccc(Cl)cc1 (stereo not drawn)	inactive
Cc1ccc(OCc2nc(C#N)c(N3CCCC3)o2)cc1	inactive
O=C(NCCc1ccc(Cl)cc1Cl)c1cc([N+](=O)[O-])c[nH]c1=O	100 (active)
CSc1ccccc1OCc1cc(C(=O)N2C[C@H]3CC[C@H]2C3)no1	inactive
Nc1nonc1-n1nnc(C(=O)N/N=C/c2cc(Br)ccc2O)c1CSC1=NCCS1	inactive
Cc1c(C(=O)OC(C)C)sc(NC(=O)c2cccnc2)c1C#N	100 (active)
CC(=O)c1ccccc1OCc1ccc(C(=O)c2ccccc2)cc1	25 (active)
CCn1c(=O)c(=O)n(CC)c2cc(S(=O)(=O)N3CCc4ccccc43)ccc21	inactive

Structure (SMILES)	normalized B-score (activity score, 25-100; higher = stronger inhibition)
COC(=O)c1ccccc1NC(=S)NC(=O)c1ccccc1F	inactive
Cc1c(C(=O)Nc2ccccn2)oc2ccc(Br)cc12	inactive
COc1ccc(OC)c(C2C3=C(N=c4s/c(=C\c5cccc(O)c5)c(=O)n42)c2ccccc2CC3)c1 (stereo not drawn)	inactive
Cc1cccc(-n2c(=O)c3c(C)c(C)sc3n(CC(N)=O)c2=O)c1	inactive
O=C(NCc1cccnc1)c1ccccc1NC(=O)c1c(F)cccc1F	inactive
CCC(C(=O)NCCC(C)C)N(Cc1ccccc1Cl)C(=O)c1snc(C(N)=O)c1N (stereo not drawn)	inactive
O=S(=O)(c1ccc(Br)cc1)c1nc(-c2ccccc2)oc1NCc1cccnc1	inactive
CC(NC(=O)CN1CCN(Cc2ccc(Cl)cc2)C1=O)c1ccc2c(c1)OCCO2 (stereo not drawn)	inactive
COc1cccc(N(C(=O)c2ccn[nH]2)C2(C(=O)Nc3c(C)cccc3C)CCCCC2)c1	inactive
O=C(CCN1C(=O)c2ccccc2C1=O)C1=NN[C@@H]2C(=O)N(c3ccc(F)cc3)C(=O)[C@H]12	inactive
CC(C)C[C@H](NC(=O)C1CC(=O)N(c2ccc3c(c2)OCCO3)C1)C(=O)NC1CCCC1 (stereo partly drawn)	inactive
Cc1cccc(N)c1SC1CCCCC1O (stereo not drawn)	inactive
COc1cc(NC(=O)c2ccccc2NS(=O)(=O)c2ccc(Cl)s2)cc(OC)c1	100 (active)
Cn1nccc1C(=O)NC1CCCc2c1cnn2-c1ccccc1F (stereo not drawn)	inactive
CCOC(=O)N1CCN(Cc2nc3cc(NC(C)=O)ccc3n2C)CC1	inactive
COc1ccc(C(=O)Nc2cc(C)c(NC(=O)c3ccccc3OC)cn2)cc1	inactive
CC(=O)Nc1ccc(NC(=O)[C@@H](NC(=O)c2cccc(C)c2)C(C)C)cc1	inactive
COc1ccc(CCNC(=S)N2CCN(S(=O)(=O)c3ccc(Cl)cc3)CC2)cc1	inactive
CC(C)NC(=O)NCCCCCCS(C)=O (stereo not drawn)	inactive
CC(=O)Oc1ccccc1C(=O)Nc1ncc([N+](=O)[O-])s1	100 (active)
O=C(Nc1nnc(S(=O)(=O)N2CCCCCC2)s1)c1cccc(Br)c1	inactive
O=C(Nc1ccc(Cl)cc1)/C(=C1\CCCN1)[N+](=O)[O-]	inactive

Structure (SMILES)	normalized B-score (activity score, 25-100; higher = stronger inhibition)
Cc1cc([N+](=O)[O-])ccc1NC1CCCC1	inactive
FC(F)(F)c1cccc(NC(=S)Nc2cccc(Cl)c2)c1	100 (active)
O=C(O)c1ccc(NC(=O)C2CCCCC2)cc1	100 (active)
Nc1ccc(C(=O)OCC(=O)NC2CCS(=O)(=O)C2)cc1[N+](=O)[O-] (stereo not drawn)	inactive
C=CCn1c(SCC(=O)NCc2ccccc2)nnc1-c1cc(Br)ccc1O	inactive
CCn1c(C)nc2c1C(=O)c1ccccc1C2=O	inactive
CCCc1ccc(-c2csc(NC(=O)Cc3cccs3)n2)cc1	inactive
Fc1ccccc1CNC(=S)Nc1ccc(Cl)cc1	inactive
CCSc1nnc(-c2cc3c(s2)-c2ccccc2CC3)o1	inactive
CCCc1cc(-c2nc(-c3ccc(C)cc3)cs2)ccn1	inactive
Cc1cc(C)c2c(-n3cccc3)c(C(=O)NNS(=O)(=O)c3ccc(F)cc3)sc2n1	inactive
Cc1ccc(-c2noc(CSc3nnc(-c4cccs4)n3C)n2)cc1	inactive
COC(=O)c1ccc(CSc2ccccc2C)o1	inactive
CCNC(=O)CC1C(=O)N(c2ccc(F)cc2)C(=O)N1CCc1sccc1C (stereo not drawn)	inactive
COc1ccc(N(CC(=O)NC2CCCCC2)C(=O)CNC(=O)c2ccco2)c(OC)c1	inactive
COc1ccc(CCNC(=O)CS(=O)(=O)Cc2nc(-c3ccc(C)cc3)oc2C)cc1OC	inactive
COc1cc2sc(C)nc2cc1C	inactive
CCC(=O)Nc1ccc2nc(C)n(Cc3ccccc3Cl)c(=O)c2c1	100 (active)
COc1ccccc1CNC(=O)Cn1c(=O)oc2cc(Cl)ccc21	inactive
Cc1cc2c(cc1S(=O)(=O)CCC(=O)NCc1ccccc1)OCC(=O)N2	inactive
Cc1ccc(C)c(N2CCN(C(=O)CCc3nc4ccccc4[nH]3)CC2)c1	inactive
Cc1ccc(-n2[nH]c(C)c(/C=N/N3C(=O)c4cccc5cccc(c45)C3=O)c2=O)cc1	100 (active)

Structure (SMILES)	normalized B-score (activity score, 25-100; higher = stronger inhibition)
O=S(=O)(c1ccccc1)N1CCc2ccccc21	inactive
O=C(CSc1nnc2c(n1)[nH]c1ccccc12)NC1CCCCC1	inactive
OC(c1ccccc1)C(CN1CCOCC1)c1ccccc1 (stereo not drawn)	inactive
Cc1ccccc1NC(=O)NCC1CCN(Cc2cccc(Cl)c2)CC1	inactive
Cc1[nH]n(-c2cccc(Cl)c2)c(=O)c1-c1ccc(Cl)cc1	25 (active)
NC(=O)c1ccc(Nc2ccc3c(c2)CCC3)c([N+](=O)[O-])c1	inactive
COc1ccc(NC(=O)C2COc3ccccc3O2)cc1 (stereo not drawn)	inactive
C#CCO[C@@H]1C[C@H](n2cnc3c(=O)[nH]c(NC(=O)C(C)C)nc32)O[C@@H]1CO	inactive
O=C(NCCCn1ccnc1)C1CCCN(S(=O)(=O)c2cc(Cl)ccc2Cl)C1 (stereo not drawn)	inactive
COC(=O)C1=C(C)NC(=O)CC1c1ccccc1OC (stereo not drawn)	inactive
Cc1[nH]n(-c2ccccc2)c(=O)c1/C=N/NC(=O)c1ccoc1C	inactive
C[C@@H]1C[C@@H]2O[C@H]2/C=C\C=C\C(=O)Cc2c(Cl)c(O)cc(O)c2C(=O)O1	inactive
COC(=O)[C@@H]1CC(O)CN1C(=O)C12CC3CC(CC(C3)C1)C2 (stereo partly drawn)	inactive
Cc1ccc(NC(=O)C(=O)NCc2ccc(/C=N/NC(=O)c3c(C)nc4cc(C)ccn34)o2)cc1	inactive
COc1cc(CNCc2ccc(OC)c3ccccc23)cc(OC)c1OC	inactive
COc1cc(C)c(C(C)C)cc1S(=O)(=O)n1ccnc1	inactive
Cc1ccccc1OCC(=O)N(Cc1cccc(F)c1)C1CCS(=O)(=O)C1 (stereo not drawn)	inactive
CC1(N2CCOCC2)CC2(O)C(=[N+]1[O-])CCc1nonc12 (stereo not drawn)	inactive
Cc1noc(C)c1-c1nc(CSc2ccc(Cl)cc2)no1	inactive
O=C(CSc1ncn[nH]1)Nc1nc(-c2cccc([N+](=O)[O-])c2)cs1	inactive
Cc1c(CN2CC[C@@H](N3CCN(c4ccccn4)CC3)[C@H](O)C2)[nH]c2ccc(F)cc12	inactive
CCN(CC)S(=O)(=O)c1ccc(N(C)Cc2ccc(C(F)(F)F)cc2)nc1	100 (active)

Structure (SMILES)	normalized B-score (activity score, 25-100; higher = stronger inhibition)
S=C(NCCCc1ccccc1)Nc1ccc(Br)cc1	100 (active)
Cc1ccc(S(=O)(=O)N2[C@@H](c3cccc(Cl)c3)C(C(=O)O)=CC[C@H]2c2ccc(Cl)c(Cl)c2)cc1	100 (active)
Cc1ccc(SCC(=O)c2cc(C)c(OC(=S)N(C)C)c(C)c2)cc1	100 (active)
C[C@@H]1NC(=O)c2cc([N+](=O)[O-])cc(F)c2NCCC[C@@H](C(N)=O)NC(=O)[C@H](CC(N)=O)NC1=O	inactive
COC(=O)c1ccc(COC(=O)C2CCN(S(=O)(=O)c3c(Cl)cccc3Cl)CC2)o1	inactive
O=C(Nc1ccccc1C(=O)NCC1CCCO1)c1ccccc1F (stereo not drawn)	inactive
O=C(N/N=C/c1ccc([N+](=O)[O-])o1)c1cccc(S(=O)(=O)N2CCOCC2)c1	inactive
CSCCC(NS(=O)(=O)c1ccc(C)cc1)C(=O)N1CCCC1 (stereo not drawn)	inactive
Cc1ccc(NC(=O)Cn2c(=O)n(CCC(=O)NC3CCN(Cc4ccccc4)CC3)c(=O)c3ccccc32)cc1	inactive
COc1cccc(C(O)c2nc3ccccc3n2C)c1 (stereo not drawn)	inactive
COc1cccc(OC)c1C(=O)Nc1sc2c(c1C(N)=O)CCCC2	inactive
COc1ccc(NC(=S)NCc2cccs2)c(OC)c1	inactive
Cn1c2c(c(=O)n(C)c1=O)C(c1cccc([N+](=O)[O-])c1)Nc1ccccc1O2 (stereo not drawn)	inactive
O=C(NCCc1ccc2c(c1)OCCO2)c1cc2ccccc2o1	100 (active)
Fc1ccc(-c2nnc(CSc3nnc(-c4ccc5c(c4)OCO5)o3)o2)cc1	inactive
OCCn1c(-c2ccccc2)csc1=Nc1ccccc1	25 (active)
COc1ccc(S(=O)(=O)NCCCCOc2ccc(Cl)cc2)cc1	25 (active)
COC(=O)c1cc(OCC(=O)NC2CCCc3ccccc32)cc(C(=O)OC)c1 (stereo not drawn)	inactive
Cn1ccnc1-c1nnn(-c2ccc(F)cc2)n1	inactive
CCCCn1ccnc1C(=O)c1cccc(S(=O)(=O)N2c3ccccc3CC2C)c1 (stereo not drawn)	25 (active)

— PubChem BioAssay AID588511 (Johns Hopkins Ion Channel Center, 2011)
